# Bioassay records: PubChem, National Center for Advancing Translational Sciences (NCATS)
# The list is not random: actives were taken first. Their share in the collection is about 4.2%.
# Pol III holo inh: qHTS Assay for Inhibitors of DNA Polymerase III Holoenzyme System | AID 603, 2007 | reconstituted DNA polymerase III holoenzyme replication, biochemical | 71,000 compounds, 0.25% hits | Potency, µM (series often up to 57.1 µM)
#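 Reconstituted *E. coli* holoenzyme (0.35 nM Pol III, 1 nM beta, 154 nM SSB, 2 nM primase) was preincubated with compound for 15 min at RT. Synthesis on 1.4 nM ssM13Gori ran 35 min, then was stopped with PicoGreen/EDTA and read as dsDNA fluorescence.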
# Tau fil binding: qHTS Assay for Tau Filament Binding; Microtubule-associated protein tau (Homo sapiens), P10636; Potency, µM (titrated, usually from 57.1 µM); 71,000 compounds, 2% hits; recombinant tau filaments, thioflavin S fluorescence, 15 h; filaments grown with octadecylsulfate alongside compound;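 also: actives lower thioflavin S fluorescence by blocking filaments or displacing dye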
#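 Read-out: ThS fluorescence, 450 nm excitation/510 nm emission; lower signal marks blocked filament formation or displaced dye. Tau at 1 uM with 30 uM ODS, 10 uM ThS, 5 mM DTT, 100 mM NaCl, 10 mM HEPES pH 7.4; 15 h, 37 C.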
# Hsp90 Hop PPI: qHTS Assay for Disrupters of an Hsp90 Co-Chaperone Interaction. Hsp90 C-terminal peptide / TPR2A (Hop) interaction, human. AlphaScreen TPR2A-His6 binding biotin-Hsp90 C-terminal peptide. Potency, µM (titrated, usually from 57 µM). 71,000 compounds, 0.44% hits; active = well fitted curve in either direction with a large enough effect; inconclusive = small, poorly fitted or top-dose-only effect, or another doubt
# 15-hLO inh: qHTS Assay for Inhibitors of 15-hLO (15-human lipoxygenase) | Polyunsaturated fatty acid lipoxygenase ALOX15 (Homo sapiens), P16050 | purified 15hLO-1, xylenol orange hydroperoxide absorbance | Potency, µM (doses to about 57.1 µM), usual class: inhibitors | 74,000 compounds, 1.4% hits | AID 887, 2007; also: nearly all actives have a fitted effect of over 55% in size
# Target sequence (P16050 whole entry, looked up): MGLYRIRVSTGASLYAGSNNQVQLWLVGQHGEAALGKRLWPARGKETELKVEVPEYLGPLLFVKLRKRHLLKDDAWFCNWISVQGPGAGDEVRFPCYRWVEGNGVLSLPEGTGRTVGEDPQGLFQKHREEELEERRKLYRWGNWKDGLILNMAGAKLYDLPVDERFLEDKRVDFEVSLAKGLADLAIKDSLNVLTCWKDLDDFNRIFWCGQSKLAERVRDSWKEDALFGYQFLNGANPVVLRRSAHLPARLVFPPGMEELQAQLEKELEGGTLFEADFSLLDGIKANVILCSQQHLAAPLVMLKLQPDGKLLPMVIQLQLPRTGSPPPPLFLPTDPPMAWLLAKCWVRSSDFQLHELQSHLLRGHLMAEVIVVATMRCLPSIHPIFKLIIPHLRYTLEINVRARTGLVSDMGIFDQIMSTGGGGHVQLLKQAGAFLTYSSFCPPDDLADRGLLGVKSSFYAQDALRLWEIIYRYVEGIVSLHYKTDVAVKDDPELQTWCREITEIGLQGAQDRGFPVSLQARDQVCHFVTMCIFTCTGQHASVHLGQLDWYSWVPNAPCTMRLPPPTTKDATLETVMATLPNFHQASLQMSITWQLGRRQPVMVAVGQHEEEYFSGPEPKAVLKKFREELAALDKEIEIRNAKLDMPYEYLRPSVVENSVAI
#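 Purified human 15hLO-1 (40 nM final) in 25 mM Hepes pH 7.5, 0.01% Triton X-100 was preincubated with compound 15 min at room temperature, then reacted 6 min with 50 uM arachidonic acid; hydroperoxide detected by Fe-XO, 573/405 nm absorbance ratio.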
# ERK AVP block: qHTS Assay for Inhibitors of the ERK Signaling Pathway using a Homogeneous Screening Assay; HEK293-V1b, vasopressin-stimulated pERK AlphaScreen; Potency, µM (doses to about 57.5 µM), most hits filed as inhibitors; 72,000 compounds, 0.99% hits; also: nearly all actives have a fitted effect of over 55% in size
#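 HEK293 cells stably expressing V1b receptor, seeded overnight in 1% FBS, were treated with compounds for 30 min at 37C, then stimulated 5 min with 25 nM vasopressin; phospho-ERK read by AlphaScreen SureFire after lysis.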
# YjeE inh: qHTS Assay for Inhibitors of YjeE. purified YjeE enzyme, qHTS inhibition assay. Potency, µM. 71,000 compounds, 0.05% hits
#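 Purified YjeE (10 uM) with BODIPY Texas Red-labeled ADP probe (2 uM); compounds pin-transferred, 15 min at room temperature. Binding inhibition read as decreased fluorescence polarization; ADP titration as control.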
# A number is an active result; – = inactive; ? = inconclusive; · = not tested or not shown; ! = a repeat was not active; [ ] = another dose, or the depositor's remark. Unless noted, calls follow the shape of the dose curve; as a rule, active = well fitted curve in the direction sought with a large enough effect; inconclusive = small, poorly fitted or top-dose-only effect, or another doubt; inactive = no such curve, though single readings can be large; an effect the other way counts as inactive or inconclusive.
SMILES,Pol III holo inh,Tau fil binding,Hsp90 Hop PPI,15-hLO inh,ERK AVP block,YjeE inh
Cn1c(=O)c(-c2ccccc2)nc2cnc(OCc3ccccc3)nc21,–,–,–,–,–,–
Cn1cccc1C(=O)N1CCC2(CC1)CCN(c1ccc(-c3ccccc3)cc1)CC2,–,16µM,–,–,–,–
CCOC(=O)SC1=N/C(=C\c2ccc(N(C)C)cc2)C(=O)S1,–,3.2µM,–,–,?,–
c1ccc(-c2nn3c(-c4ccncc4)nnc3s2)nc1,–,12.6µM,?,?,?,–
O=S(=O)(NCC1CC1)c1cccc(S(=O)(=O)N2CCCC2)c1,–,–,–,–,–,–
CCOc1cc(N2CCOCC2)c(OCC)cc1NC(=O)c1nc2nc(C)cc(C)n2n1,–,25µM,–,–,–,–
Cc1ccc2cc(C#N)c(NCCNC(=O)C3CC3)nc2c1C,–,–,–,–,25µM,–
Cc1nc(NCc2ccccc2)c2nc(-c3ccccc3)n(CCN3CCCCC3)c2n1,–,–,–,20µM,–,–
OCC1OC(c2ccccc2)C=CC1Oc1ccc(C2CCCC2)cc1 (stereo not drawn),·,·,·,–[11.4 µM],–[11.5 µM],·
O=C(CC1COc2ccccc2O1)Nc1ccccn1 (stereo not drawn),–,–,–,–,–,–
N#Cc1cn(-c2ccccc2)nc1-c1ccccc1,–,–,–,–,–,–
Cc1ccc(C(=O)C2COC(=O)C2)cc1 (stereo not drawn),–,–,–,–,–,–
N#Cc1cccc(-c2nc(NCc3ccccc3)c3ccccc3n2)c1,–,–,–,?,20µM,–
Cc1ccc(NC(=O)C2CCN(S(=O)(=O)c3cccc4cccnc34)CC2)nc1,–,–,–,?,32µM,–
Cc1cc(Nc2ccc(O)cc2)ccc1N,–,2µM,?,?,–,100µM
N#C/C(=C1/CCCCCN1)c1nc2ccccc2[nH]1,–,–,–,–,–,–
Nc1nc(C(=O)O)c(N=Nc2ccccc2)c(=O)[nH]1,–[11.4 µM],5.01µM,–[11 µM],–[11.4 µM],–[11.5 µM],–
FC(F)(F)c1cc(-c2ccccc2)nc(NCC2CCCO2)n1 (stereo not drawn),–,–,32µM,?,–,–
COc1cc(-c2ccc(N=Nc3ccc4c(S(=O)(=O)O)cc(S(=O)(=O)O)c(N)c4c3O)c(OC)c2)ccc1N=Nc1ccc2c(S(=O)(=O)O)cc(S(=O)(=O)O)c(N)c2c1O,2.51µM,12.6µM,3.98µM!,?,15.8µM,50.1µM
c1ccc(-c2cccc(-c3ccccn3)n2)nc1,–,–,3.16µM,–,?,–
COc1ccccc1/C=c1\sc2nc(-c3cccs3)nn2c1=O,–,–,–,–,–,–
COc1ccc(CCNc2cc(=O)[nH]c(N)n2)cc1,–,16µM,–,–,–,–
CCCOC(=O)c1ccc(Oc2c(-c3ccc(O)cc3O)n[nH]c2C)cc1,–,20µM,–,?,–,–
Cc1nc2ccccc2c2oc(C(=O)N3CCN(C(=O)c4ccco4)CC3)cc12,–,–,–,–,–,–
O=C(Nc1ccccc1)N1CC=C(c2ccccc2)CC1,–,?,–,25µM,–,–
SMILES,Pol III holo inh,Tau fil binding,Hsp90 Hop PPI,15-hLO inh,ERK AVP block,YjeE inh
Cc1ccc(CNC(=O)CS(=O)Cc2nc(-c3ccccc3C)oc2C)cc1 (stereo not drawn),–,–,–[2.3 µM],–,–,–
CC1(C)CC(=O)C2=C(C1)Oc1ncn(Cc3ccco3)c(=N)c1C2c1ccccc1 (stereo not drawn),–,16µM,–,–,–,–
COc1ccccc1CN1C(=S)SC(C)(C)C1NO (stereo not drawn),–,–,–,–,–,–
COCCOC(=O)C1=C(C)NC(=O)NC1c1ccc(OC(=O)c2ccco2)c(OC)c1 (stereo not drawn),–,–,–,–,–,–
CC(C)COC(=O)C(C#N)c1nc2ccccc2nc1N1CCN(Cc2ccccc2)CC1 (stereo not drawn),–,2µM,–,–,–,–
CCOC(=O)N1CCC(NC(=O)c2ccc3c(c2)N(CC)CCS3)CC1,–,–,?,?,–,–
Cc1nn(C)c(C)c1CNC(=O)c1cc2n(n1)C(C(F)(F)F)CC(c1cccs1)N2 (stereo not drawn),–,–,–,–,31.6µM,–
Cc1ccc(NC(=O)c2c(O)c3ccccc3n(C)c2=O)nc1,–,–,–,–,–,–
Cc1cccc(N2CCN(C(=O)CSCc3c(C)noc3C)CC2)c1C,–,–,–,–,25µM,–
CC(C)(C)CC(=O)Nc1nnc(-c2cccs2)s1,–,–,–,–,–,–
O=S(=O)(Nc1ccc(S(=O)(=O)N2CCCCC2)cc1)c1cccs1,–,–,–,–,–,–
Cc1nc2nc(-c3ccccc3)[nH]n2c(=O)c1Cc1ccccc1,–,–,–,–,–,–
COc1ccc(C(=O)N2CCC3(CCCN(c4ccc(-c5ccccc5)cc4)C3)CC2)cc1,–,–,–,–,–,–
Cc1cnc(NC(=O)CCCSc2nc3ccccc3s2)s1,–,–,–,–,–,–
CC(C(=O)O)c1cccc(Oc2ccccc2)c1 (stereo not drawn),·,·,·,–,–,·
CCOC(=O)N1CCN(Cc2ccccn2)CC1,–,–,–,–,–,–
CC(=O)c1ccc(NC(=O)C2CCN(S(=O)(=O)c3cccc4cccnc34)CC2)cc1,–,–,–,–,–,–
Cc1nc2ccccc2c2oc(C(=O)N3CCc4ccccc4C3)cc12,–,–,–,20µM,7.9µM,–
Cc1nc(NC2CCCCC2)c2nc(-c3ccccc3)n(CCCN3CCOCC3)c2n1,–,–,–,32µM,–,–
O=C(c1cccc(C(=O)N2CCN(c3ccccc3F)CC2)c1)N1CCN(c2ccccc2F)CC1,–[11.4 µM],–[11.4 µM],–[11 µM],–[11.4 µM],16µM,–
CCOC(=O)C1CCCN(S(=O)(=O)Cc2ccccc2)C1 (stereo not drawn),–,–,–,–,–,–
O=c1c2c([nH]c3ccccc13)C(=C1CCCC1)CC2,·,·,·,20µM,·,·
CCCOC(=O)c1ccc(Oc2c(-c3ccc(OC)cc3O)n[nH]c2C)cc1,–,–,–,?,–,–
COc1cccc(C2C(C#N)=C(N)OC3=C2C(=O)CCC3)c1OC(=O)c1ccco1 (stereo not drawn),–,–,–,–,–,–
COc1ccc(Cc2nnc3n2N=C(c2cc4ccccc4o2)CS3)cc1OC,–,32µM,–,–,–,–
COc1ccc(NC2CS(=O)(=O)CC2NCc2ccco2)cc1 (stereo not drawn),–,–,–,16µM,?,–
COCC(=O)NCc1ccc2c(c1)cc(C)n2C,–,–,–,?,–,–
